The results in this text go back to PubChem BioAssay (EPA / NIEHS).

The source made the active and inactive calls. How the source made its calls: active means hit-call score of the fitted dose curve at least 0.9, where 1 is the maximum; inactive means score below 0.9.

Read-out in this test: Pro-epidermal growth factor (Homo sapiens) (UniProt P01133)
Nature of the test: LTEA_HepaRG_EGF: Life Technologies and Expression Analysis (LTEA) Assay for Epidermal growth factor (EGF) using HepaRG (AID 2283489). The settings on record: mRNA level, 48 h; actives raise or lower the signal. The method, then:
LTEA_HepaRG is a cell based, multiplexed-readout assay that uses HepaRG, a human liver cell line, with measurements taken at 48 hours after chemical dosing on a 96-well plate.LTEA_HepaRG_EGF is one of 102 assay component(s) measured in the LTEA HepaRG cell culture assay. It is a marker of Cell proliferation, survival, death.Data from the assay component LTEA_HepaRG_EGF was analyzed into 1 endpoint. This assay endpoint, LTEA_HepaRG_EGF, was analyzed with bidirectional fitting relative to DMSO as the negative control and baseline of activity. Using a type of inducible reporter, measures of mRNA induction for gain or loss-of-signal activity can be used to understand regulation of transcription factor activity. To generalize the intended target to other relatable targets, this assay endpoint is annotated to the growth factor intended target family, where the subfamily is EGF-like domain.
A total of 1060 chemcials from the ToxCast library were tested in eight-point concentration-response experiments. Cell culture and cytotoxicity assays were conducted at Thermo Fisher Scientific's Custom Services facility (Madison, WI). A single lot of human HepaRG cells (Thermo Fisher Scientific, Frederick, MD) was used for the cell culture experiments. 96-well format collagen type I coated plates of human HepaRG cells were prepared using established methods. Briefly, cryopreserved HepaRG cells were thawed, plated at a density of approximately 100,000 cells/well in HepaRG Thaw, Plate, and General Purpose media (HPRG770, Thermo Fisher Scientific), and incubated for 48 hours. 0.5% DMSO was selected as vehicle control to balance the requisite need of DMSO in HepaRG cultures to maintain differentiation (for example, baseline metabolism, proportions of hepatocytes vs. cholangiocytes), while enabling further hepatic receptor pathway activation (for example, PXR and CAR) in response to chemical exposure. 48 hours after plating, the culture medium was replaced with HepaRG Serum-Free Incudtion Media. Cells were exposed to each test chemical in duplicate and maintained in CO2 incubators for another 48 hours. Chemical plates were thawed to room temperature and 200x concentrations of treatment groups were prepared. 8-point conentration-reponse curves were made with the highest exposure at 100 uM, followed by half-log dilutions, all in 0.5% DMSO. Each test plate contained variouse controls, induction positive controls (1mM phenobarbital), cytotoxicity positive controls ([…] aflatoxin B1), vehicle controls (0.5% DMSO), and total lysis controls (0.5% DMSO). Cell morphology images were taken using an Essen IncuCyte FLR automated microscope, with six 96-well plates imaged in about 24 minutes. Images were captured and exported and JPEG files. Spent culture media was transfered to black-well plates for the LDH assay, and remaining media was sorted at -80 C for later use. Cells were treated with RLT buffer and frozen until shipped for gene expression analysis. Total RNA was isolated from the cell suspension in 75 uL of Buffer RLT (Qiagen, Germantown, MD 20874) by Quintiles/Expression Analysis (Durham, NC) using a custom isolation procedure. Total RNA from each plate well was transferred to a preamplification plate. Fluidigm's 96.96 Dynamic ArrayTM (Fluidigm, Amsterdam, the Netherlands) technology was used for gene expression analyses by quantitative reverse transcription polymerase chain reaction (qRT-PCR, performed by Quintiles/Expression Analysis, Durham, NC)89. Standard TaqManTM Assays (Applied Biosystems/ThermoFisher Scientific, Foster City, CA) were used to assess the expression of 93 genes selected based on their selectivity and sensitivity to important hepatic receptors known to be modulated by environmental chemicals; importance in human hepatocyte functionality; and hepatotoxicity. […]
Turning to `O=C(NS(=O)(=O)/C=C/c1cccs1)c1ccc(F)cc1Br`, the molecule was classed as inactive.

Turning to `CCCCCCCCCCCCCCOS(=O)(=O)O`, the molecule was classed as inactive.

In the case of `CCc1cc(C2=C(C(=O)O)N(c3ccccc3C(F)(F)F)S(=O)(=O)c3ccccc32)cc2c1OCO2`, the molecule was called inactive.

For `CC(C)COC(=O)CCCCC(=O)OCC(C)C`, the molecule was classed as inactive.

`CC(C)c1cccc(C(C)C)c1NC(=O)NS(=O)(=O)c1cc(C(C)(C)O)co1`: the molecule was classed as inactive.

Regarding `O=C(O)CN(CC(=O)O)CC(=O)O`, the outcome was inactive.

For `Nc1nc(=S)c2[nH]cnc2[nH]1`, the molecule was classed as inactive.

Turning to `CCCCCCCCCCCCCCCCO`, the call was inactive.

Turning to `O=C(Oc1ccccc1)c1cccc(C(=O)Oc2ccccc2)c1`, the call was inactive.

As a reminder, the AC50 is the midpoint of the concentration-response curve, whichever way the signal moves. On to `CC1=C(C)S(=O)(=O)CCS1(=O)=O`, for which the AC50 was 12 µM (active).

Take `C=CCCCCCCCCCCCC`: the molecule was classed as inactive.

On to `NC1CCCCC1`, for which the call was inactive.

As to `CCCC[C@H]1CN(CC2CCOCC2)C(=O)OC12CCN(C1(C)CCN(C(=O)c3c(C)ncnc3C)CC1)CC2`, the call was inactive.

With `O=C(O)CC(O)(CC(=O)O)C(=O)O`, the molecule was classed as inactive.

With `COC(=O)[C@H]1[C@H]2C[C@@H]3c4[nH]c5cc(OC)ccc5c4CCN3C[C@H]2C[C@@H](OC(=O)c2cc(OC)c(OC)c(OC)c2)[C@@H]1OC`, the AC50 is 42.2 µM (active).

With `OCC(CO)n1cnc(-c2ccc(F)cc2)c1-c1ccnc(Oc2ccccc2)n1`, the result was inactive.

Consider `Cc1cc(Cc2ccc(N)c(C)c2)ccc1N`, for which the AC50 is 50 µM (active).

Consider `CC(C)(O)c1ccc(CNC(=O)c2cccnc2Oc2ccc(F)cc2)cc1`, for which the molecule was classed as inactive.

On to `CC(=O)S[C@H](C(=O)N[C@H]1Cc2ccccc2[C@H]2CCC[C@@H](C(=O)O)N2C1=O)C(C)C`, for which the outcome was inactive.

`CC(C)(C)c1ccccc1`: the molecule was classed as inactive.

Take `C#CC(O)C(CC)CCCC` (stereo not given): the molecule was called inactive.

Take `Cn1cnc2c1c(=O)[nH]c(=O)n2C`: the molecule was called inactive.

As for `CC(N)=O`, the result was inactive.

Take `CCCCc1nc2cccnc2n1Cc1ccc(-c2ccccc2-c2nnn[nH]2)cc1`: the outcome was inactive.

As to `CCCCOC(=O)CCCCC(=O)OCCCC`, the molecule was called inactive.

As to `CN(C)CCCN(C)CCCN(C)C`, the call was inactive.

For the molecule `CC(C)c1cccc(C(C)C)c1`, the molecule was called inactive.

As for `CCCCCCC(C=O)=Cc1ccccc1`, the outcome was inactive.

For the molecule `Cc1cc(SC2=C(O)C[C@@](CCc3ccc(N)cc3)(C(C)C)OC2=O)c(C(C)(C)C)cc1CO`, the AC50 is 6.35 µM (active).

With `Cc1c(C)c2c(c(C)c1O)CCC(C)(COc1ccc(CC3SC(=O)NC3=O)cc1)O2` (stereo not given), the outcome was inactive.

Turning to `CC(=O)OC1CC(C)OC(C)O1` (stereo not given), the molecule was classed as inactive.

Turning to `CC(=O)[C@@]1(O)CC[C@H]2[C@@H]3CCC4=CC(=O)CC[C@]4(C)[C@H]3CC[C@@]21C`, the result was inactive.

Take `CC(=O)O`: the molecule was classed as inactive.

As for `O=C1CCCCC1`, the molecule was called inactive.

`CCC(C)N(C)C(=O)c1cc2ccccc2c(-c2ccccc2Cl)n1` (stereo not given): the result was inactive.

Regarding `CN(C)CCCN1c2ccccc2Sc2ccc(Cl)cc21`, the outcome was inactive.

On to `O=C1O[C@H]([C@H](O)CO)C(O)=C1O`, for which the call was inactive.

In the case of `c1ccc2occc2c1`, the call was inactive.

`Cc1occc(=O)c1O`: the call was inactive.

Regarding `CC(COCC(C)OC(=O)c1ccccc1)OC(=O)c1ccccc1` (stereo not given), the call was inactive.
